According to PubChem BioAssay (NCI):
The panel holds about 79,000 compounds, 15% with a hit somewhere; the sample as a whole holds those more often. No stated cut-off is given here; in the data, active means growth inhibition above about 70%; inactive means the rest.

What was measured:
[1] = NCI Yeast Anticancer Drug Screen. Data for the rad50 strain (AID 155);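 further: 0% = growth of vehicle-only cultures of the same strain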; settings: S. cerevisiae rad50 strain growth inhibition; at 50.0 µM; hits give high values
In short: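 Vehicle-treated cultures provide the reference for the growth inhibition reported for compound-exposed, repair-deficient yeast.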

[2] = NCI Yeast Anticancer Drug Screen. Data for the mec2-1 strain (AID 157); settings: S. cerevisiae mec2-1 strain, at 50.0 µM, hits give high values
In short: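 Strain: mec2-1 (DNA repair/cell cycle alteration). Compound exposure, then growth measured; inhibition expressed relative to vehicle.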

[3] = NCI Yeast Anticancer Drug Screen. Data for the mlh1 rad18 strain (AID 175); settings: S. cerevisiae mlh1 rad18 strain growth inhibition; at 50.0 µM; hits give high values
In short: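 Read-out is yeast growth inhibition, calculated against vehicle-only controls. The compound was applied to a strain engineered with DNA damage repair alterations.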

[4] = NCI Yeast Anticancer Drug Screen. Data for the sgs1 mgt1 strain (AID 161);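 further: 0% = growth of cultures given vehicle only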; settings: S. cerevisiae sgs1 mgt1 strain, at 50.0 µM, hits give high values
In short: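 Inhibition of yeast growth, normalised to vehicle-treated controls, is reported for a strain bearing genetic alterations in DNA damage repair.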

[5] = NCI Yeast Anticancer Drug Screen. Data for the cln2 rad14 strain (AID 165);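 further: 0% = growth equal to vehicle treated cultures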; settings: S. cerevisiae cln2 rad14 strain, at 50.0 µM, hits give high values
In short: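 Compounds are applied to the cln2 rad14 yeast strain, and growth is then compared with that of vehicle-treated cultures to give inhibition.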

[6] = NCI Yeast Anticancer Drug Screen. Data for the bub3 strain (AID 167); settings: S. cerevisiae bub3 mutant strain, at 50.0 µM, hits give high values
In short: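 Mutant yeast screening strain plus compound; vehicle-treated cultures serve as the 0% inhibition reference.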

Measured: growth inhibition

CCCCCCC(=O)CCCCCCCCCCCCC(=O)OC
inactive: [1] 2.3% | [2] -1.65% | [3] 12.7%

COc1cc(C2N(c3ccccc3)CCN2c2ccccc2)cc(OC)c1OC
inactive: [1] 59% | [2] 62.9% | [3] 43.1%

OC1CCC2CN3CCc4c([nH]c5ccccc45)C3CC2C1 (stereo unspecified)
inactive: [1] 23.6% | [2] -9.5% | [3] 27.8%

CCO/C=C1\SC(=S)N(c2ccc(C(=O)O)cc2)C1=O
inactive: [1] -6.05% | [2] -16.3% | [3] 13.2%

COc1cc(/C=N/NC(=O)c2cccs2)cc(OC)c1OC
inactive: [1] -12.8% | [2] -26.1% | [3] -13.3%

CCCCCCC(=O)C(CCCC)(C(=O)OCC)C(=O)OCC
inactive: [1] 0.4% | [2] -9.4% | [3] 7.35%

CCOC(=O)CCc1ccc(O)c(O)c1
inactive: [1] 4.9% | [2] 1.85% | [3] 15.6%

NS(=O)(=O)c1ccc(NC(=O)/C=C/C(=O)O)cc1
inactive: [1] -11.9% | [2] -10.4% | [3] -4%

COc1ccc(C(C#N)N2CCOCC2)cc1 (stereo unspecified)
inactive: [1] 17.8% | [2] -11.7% | [3] 5.35%

Cc1c(Cl)cccc1NCN1C(=O)c2ccccc2C1=O
inactive: [1] 9.65% | [2] -6.6% | [3] 31.5%

CC(O)Cn1cnc2c1c(=O)n(C)c(=O)n2C (stereo unspecified)
inactive: [1] -40.1% | [2] -42.8% | [3] -30.1%

COc1ccc(-c2cc(=O)c3ccc(O)cc3o2)cc1
inactive: [1] 7.55% | [2] -13.3% | [3] 38%

COC(=O)C1=CCCC2CN3CCc4c([nH]c5ccccc45)C3CC12 (stereo unspecified)
inactive: [1] 13.8% | [2] -7.8% | [3] 18%

Nc1nc(N)nc(-c2ccccc2Cl)n1
inactive: [1] 3.65% | [2] -10.8% | [3] 32.2%

N#[N+]c1ccc2c(S(=O)(=O)O)cccc2c1O
inactive: [1] -17.9% | [2] -16.2% | [3] -25.7%

CC(C)CC(Br)C(=O)NC(CC(C)C)C(=O)O (stereo unspecified)
inactive: [1] -26.2% | [2] -27.9% | [3] -23.2%

S=C=NC1CCCCCCCCCCC1
inactive: [1] 18.9% | [2] -3.9% | [3] 36.6%

CCn1c(C)[n+](CC)c2ccc(C(F)(F)F)cc21
inactive: [1] -6.4% | [2] -10.7% | [3] 14.9%

CCCCCCCCCC(O)CCCCC (stereo unspecified)
inactive: [1] -1.85% | [2] -21.2% | [3] 15.3%

CCCCCCCCCCCCCCCc1cc(=S)n(C)c2ccc(C)cc12
inactive: [1] 25.1% | [2] -13.5% | [3] 16.1%

O=C(N/N=C/c1ccc2c(c1)CCC2)c1cccc([N+](=O)[O-])c1
inactive: [1] -17.9% | [2] -30.9% | [3] -15.8%

O=C(O)c1ccc(NCn2c(=S)[nH]c3ccccc32)cc1O
inactive: [1] -7.6% | [2] -42.5% | [3] -16.2%

COC(=O)c1ccc2oc(=O)cc(C)c2c1O
inactive: [1] -7.6% | [2] -7.75% | [3] 11.7%

Nc1ccc2[nH]c(-c3ccccc3)cc(=O)c2c1
inactive: [1] -38% | [2] -33.8% | [3] -15.9%

S=C(S)NC1CCCCCCCCCCC1
inactive: [1] 45.8% | [2] 23.8% | [3] 39%

COC(CN(C)CC(OC)OC)OC
inactive: [1] -8.75% | [2] -20.9% | [3] -11.8%

CCOC(=O)c1c(N)sc2c1CCN(Cc1ccccc1)C2
inactive: [1] 39.4% | [2] 17.8% | [3] 21.9%

NC(=O)C(c1ccccc1)N1CCCC1 (stereo unspecified)
inactive: [1] 2.05% | [2] -17.9% | [3] -0.55%

COc1ccc(/C=N/N2C(=O)c3ccccc3C2=O)cc1OC
inactive: [1] 21% | [2] 1.2% | [3] 6.3%

Cc1ccc(COC(=O)c2cccnc2)cc1
inactive: [1] -16.4% | [2] -18.6% | [3] 8.65%

O=[N+]([O-])c1cc([N+](=O)[O-])c2nc3ccccn3c2c1
inactive: [1] -1.85% | [2] -43.9% | [3] -11.7%

C(=N\N=C\c1c[nH]c2ccccc12)/c1c[nH]c2ccccc12
inactive: [1] -21.6% | [2] -21.9% | [3] 0.25%

COc1cc(-c2cc(=O)c3c(O)cc(C)cc3o2)cc(OC)c1OC
inactive: [1] -0.85% | [2] -9.8% | [3] -17.8%

Cc1ccc(N2CCOC2=O)cc1N1CCOC1=O
inactive: [1] -8.3% | [2] -32.6% | [3] -10.7%

Nc1ccccc1SC1CC(=O)N(c2ccccc2Cl)C1=O (stereo unspecified)
inactive: [1] -18.4% | [2] -33.1% | [3] -6.5%

COc1cccc(N2C(=O)CSC2=S)c1
inactive: [1] 32.7% | [2] 7.95% | [3] 46.8%

CC(CN1CCCC1)C(O)(Cc1ccccc1)c1ccccc1 (stereo unspecified)
inactive: [1] -0.05% | [3] -4.15%

CCCCCCCCCCCCC/C=C/[C@H]1[C@@H](C(=O)OC)N1S(=O)c1ccc(C)cc1 (stereo partly specified)
inactive: [1] -15.1% | [4] 1.25% | [5] -13.1% | [6] -10.5% | [3] -43.5%

COc1ccc(CCN2C(=O)CSC2=S)cc1OC
inactive: [1] -14% | [2] -17.4% | [3] -2.6%

Cc1cc(Cl)ccc1NCN1C(=O)c2ccccc2C1=O
inactive: [1] -6.8% | [2] -8.9% | [3] 15.8%

COc1ccc(/C=N\NC(=O)OC(C)(C)C)c(OC)c1OC
inactive: [1] -23.8% | [2] -33.4% | [3] -24.4%

NC(=O)NC(CCCN=C(N)N)C(=O)O (stereo unspecified)
inactive: [1] -21.4% | [2] -36.3% | [3] -36.1%

COc1ccc2cc1Oc1ccc(cc1)CC1c3cc(OC)c(cc3CCN1C)Oc1c(OC)c(OC)cc3c1C(C2)N(C)CC3 (stereo unspecified)
inactive: [1] -4.6% | [4] -6.8% | [5] 6.9% | [6] 5.25% | [3] -43.3%

Cc1ccc(NC(=S)NCCO)cc1
inactive: [1] -25.4% | [2] -41.8% | [3] -13.6%

O=c1oc(-c2cccc([N+](=O)[O-])c2)nc2ccccc12
inactive: [1] 4.4% | [2] -10.2% | [3] 4.8%

O=[N+]([O-])c1ccc2nc3c(nc2c1)-c1cccc2cccc-3c12
inactive: [1] 2.15% | [2] -15.9% | [3] 12.3%

CC12CCC(CC1)C(C)(C)O2
inactive: [1] -1.95% | [4] -2.5% | [5] 9.6% | [6] -1.25% | [3] 4.7%

COc1ccc(C(C(N)=O)N2CCCC2)cc1 (stereo unspecified)
inactive: [1] 1% | [3] 16.6%

CCC(=O)N/N=C/C=N/NC(=O)c1ccncc1
inactive: [1] -30.7% | [2] -31.8% | [3] -7.25%

COc1ccc(C(C#N)N2CCCC2)cc1 (stereo unspecified)
inactive: [1] -21.9% | [3] -9.75%

CCCCCCCCOC(=O)C12Oc3ccc(-c4ccc5c(c4O)C(O)=C4C(=O)CC(C)C(O)C4(C(=O)OCCCCCCCC)O5)c(O)c3C(O)=C1C(=O)CC(C)C2O (stereo unspecified)
inactive: [1] 16.4% | [5] 7.6% | [6] 33.6% | [3] -54.6%

O=C(O)/C=C/C(=O)Nc1cc(Cl)c(Cl)cc1Cl
inactive: [1] -11.3% | [2] -3.25% | [3] -10.9%

N#CC1(C#N)N[C@@H](c2ccsc2)[C@H]2C(=O)N(c3ccccc3)C(=O)[C@H]21
inactive: [1] 5.6% | [4] 3.75% | [6] -6.95% | [3] -4.05%

Cc1ccccc1NC(=S)Nc1ccccn1
inactive: [1] 22% | [2] -0.3% | [3] 10.3%

CC1CCN(c2ccc([N+](=O)[O-])cc2[N+](=O)[O-])CC1
inactive: [1] 42.2% | [2] 3.85% | [3] 25.6%

COc1ccc2c(C)cc(N/N=C/c3ccc(C)s3)nc2c1
inactive: [1] -23.4% | [4] -19.4% | [5] 9.05% | [6] -39.1% | [3] -12.1%

CCCOC(=O)C(=O)C(C#N)c1ccccc1 (stereo unspecified)
inactive: [1] 21.1% | [2] -0.35% | [3] 16.9%

CCCCCCCCCCCCOc1ccc(C)cc1
inactive: [1] 5.45% | [2] -25% | [3] 5.3%

O=C1CC(c2ccccc2)NCCCCN2CC(CN1)C(C(O)c1ccccc1)C2=O (stereo unspecified)
inactive: [1] -20.4% | [4] -39.4% | [5] 8.95% | [6] -44.6% | [3] -49%
